The source of these data is PubChem BioAssay (NCATS).

Assay [1] in a line: HPAF-II 24hr Apoptosis Induction qHTS against the NCATS CANVASS Library (AID 1347356). Also: 0% is about no effect. The essentials:
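Caspase-Glo 3/7 luminescence, read after 15 min room-temperature development, measures apoptosis in HPAF-II cells treated 24 h at 37 degrees C with an 11-point concentration series; 500 cells/well; doxorubicin control.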
(qHTS replaces the single test concentration by a dilution series.)

Assay [2] can be described thus: HEK293 18hr Apoptosis Induction qHTS against the NCATS CANVASS Library (AID 1347357). Also: 0% is about no effect. The essentials:
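Natural products applied to HEK293 for 18 hr; Caspase-Glo 3/7 readout.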

A short description of assay [3]: HPAF-II 18hr Apoptosis Induction qHTS against the NCATS CANVASS Library (AID 1347360). Also: 0% is about no effect. The essentials: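 Luminescent DEVD-substrate signal, proportional to caspase activity, is measured in HPAF-II cells after 18-hour treatment across a concentration series; doxorubicin serves as control.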
Assay [4] in a line: HEK293 12hr Apoptosis Induction qHTS against the NCATS CANVASS Library (AID 1347361). Also: 0% is about no effect. An outline of the steps: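 Luminescent caspase-3/7 signal, proportional to enzyme activity, was recorded from HEK293 cultures in DMEM + 10% FBS treated for 12 hours with titrated natural products (11 points). Doxorubicin (0.1nM - 4uM) served as control.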
The test system of assay [5] is NAD(P)H diaphorase (Clostridium kluyveri). Nature of the assay: Diaphorse counterscreen qHTS: Assay Interference Panel against the NCATS CANVASS Library (AID 1347362). Also: 0% is about no effect. An outline of the steps:
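Counterscreen for coupling-enzyme interference: resorufin fluorescence from resazurin/NADH turnover, read after 5 min at room temperature. Compounds were tested over an 11-point series after 15 min dark preincubation with diaphorase in PBS-Tween.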
A general note: A counterscreen serves to expose hits that act by an unwanted route or on another target.

Assay [6] deals with Nuclear receptor subfamily 1 group I member 3 (Homo sapiens) (UniProt Q14994). Kind of assay: qHTS for Constitutive Androstane Receptor (CAR) Antagonist screened against the NCATS CANVASS Library (AID 1347372). Also: potency is read from the fitted curve at half-maximal effect.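 As to activity change, negative = inhibition: cells stimulated with 50 nM CITCO agonist so inhibition reflects antagonism; % is scaled to controls: 0 for no effect and ±100 for the full control effect.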 The essentials:
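Antagonist mode: compound added alongside 50 nM CITCO to HepG2-hCAR-CYP2B6 reporter cells, 24hr at 37C. Viability by CellTiter-Fluor fluorescence, then CAR-driven luciferase by ONE-Glo luminescence.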

The target is the same in assay [7]. Kind of assay: qHTS for Constitutive Androstane Receptor (CAR) Agonist screened against the NCATS CANVASS Library (AID 1347373).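 Also: every well also contained 1.5 µM PK11195 alongside the test compound; 0% is about no effect.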 The essentials:
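Agonist mode with 1.5uM PK11195 present: compounds for 24hr on HepG2-hCAR-CYP2B6 cells. CellTiter-Fluor fluorescence (ex 405, em 540 nm) gives viability; ONE-Glo luminescence reports CAR activation.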

A short description of assay [8]: 10-beta competent E. coli microbial cell viability qHTS against the NCATS CANVASS Library (AID 1347376). Also: 0% is about no effect. The essentials: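 Read-out: BacTiter-Glo ATP luminescence, taken 20 min after reagent addition. Beforehand, 10-beta competent E. coli at 0.2 OD had been incubated overnight at 37C with compounds at 11 concentrations.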
A short description of assay [9]: DH5-alpha competent E. coli microbial cell viability qHTS against the NCATS CANVASS Library (AID 1347377). Also: 0% is about no effect. The note with it: outcome: dose series up to 46.1 µM unless noted. An outline of the steps:
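Bacterial viability as ATP-dependent luminescence (BacTiter-Glo), read after overnight 37 °C exposure of DH5-alpha competent E. coli to compounds in 11-point titration.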

Assay [10] is described as follows: qHTS for Inflammasome Signaling Inhibitors: IL-1-beta AlphaLISA screen against the NCATS CANVASS Library (AID 1347379).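 Also: human THP-1 cells primed with LPS then triggered with ATP.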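 As to Potency: secreted IL-1B measured as AlphaLISA emission at 615 nm; potency is read from the fitted curve at half-maximal effect.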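 As to activity change, negative = inhibition: secreted IL-1B measured as AlphaLISA emission at 615 nm; % is scaled to controls: 0 for no effect and ±100 for the full control effect; lower signal means less IL-1B release which is the wanted effect.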 The essentials:
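Secreted IL-1B from human THP-1 cells quantified by AlphaLISA 16 hr after compound addition (final up to 57.5 uM). A 1 hr compound pretreatment preceded inflammasome activation with 250 ng/mL LPS plus 1.25 mM ATP (final).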

A short description of assay [11]: Cytotoxicity qHTS for assessment of Hepg2 cells membrane integrity screened against the NCATS CANVASS Library (AID 1347387). An outline of the steps:
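Membrane damage quantified as fluorescent LDH-release signal (ex 560, em 590 nm) in HepG2 cells treated 5 hr at 37C. qHTS format, 11 concentrations spanning 0.59 nM - 46 uM final, cells plated at 2000 per well the night before.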

The nature of assay [12]: qHTS for Activators of p53 Stress Response Pathway screened against the NCATS CANVASS Library (AID 1347388). Also: potency is read from the fitted curve at half-maximal effect. An outline of the steps:
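Beta-lactamase reporter driven by p53 response elements in HCT-116 cells, read as the 460 nm/530 nm emission ratio after CCF4 loading, following 16 h of exposure to an 11-point series. Cell viability was measured in the same wells by CellTiter-Glo luminescence.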

Assay [13] in a line: Redox Reaction Profiling qHTS: Assay Interference Panel against the NCATS CANVASS Library (AID 1347401). Also: potency is read from the fitted curve at half-maximal effect. The essentials:
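Redox-cycling liability assessed as DTT-driven conversion of resazurin (5 uM, with 200 uM DTT, HEPES pH 7.3) to fluorescent resorufin. Fluorescence at 525/598 nm measured initially and after 15 min dark incubation.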

Assay [14] concerns the target Glutathione peroxidase 1 (Homo sapiens) (UniProt P07203). Nature of the assay: Primary qHTS Assay for Inhibitors of Recombinant Selenoprotein Glutathione Peroxidase 1 (GPX1) (AID 1845191). Also: nearly all actives have a fitted effect of over 65% in size. An outline of the steps:
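NADPH consumption tracked by fluorescence at 340/450 nm between t=0 and t=15 min, room temperature. Final mix: 10 nM GPX1, 100 nM glutathione reductase, 1 mM GSH, 0.5 mM NADPH, 0.5 mM cumene hydroperoxide, 0.01% BSA; 30 min compound–enzyme preincubation.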

Assay [15] is described as follows: qHTS to identify inhibitors of the type 1 interferon - major histocompatibility complex class I in skeletal muscle: primary screen against the NCATS Mechanism Interrogation Plate v5.0 (MIPE) Libary (AID 1347411). Also: potency is read from the fitted curve at half-maximal effect; nearly all actives have a fitted effect of over 65% in size. The essentials:
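Luminescence from CRISPR HiBit-tagged endogenous HLA-B in human myoblasts reported MHC class I level after 24 h of IFN-beta (4 ng/ml) plus compound. Compounds ran as 11-point 1:3 series, top 46 uM final.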

The nature of assay [16]: Primary qHTS for inhibitors of nuclear receptor binding SET domain protein 2 (NSD2) in an isogenic RCH-ACV NSD2 p.E1099K mutant (9B) (AID 1645876). Also: potency is read from the fitted curve at half-maximal effect; nearly all actives have a fitted effect of over 70% in size.
Assay [17] in a line: Primary qHTS for inhibitors of nuclear receptor binding SET domain protein 2 (NSD2) in an RCH-ACV wild type WT cells (2C) (AID 1645877). Also: potency is read from the fitted curve at half-maximal effect; nearly all actives have a fitted effect of over 70% in size.
In assay [18] the target is Phospholipid hydroperoxide glutathione peroxidase GPX4 (Homo sapiens) (UniProt P36969). Kind of assay: Primary qHTS Assay for Inhibitors of Recombinant Selenoprotein Glutathione Peroxidase 4 (GPX4) (AID 1845192). Also: % is scaled to controls: 0 for no effect and ±100 for the full control effect; nearly all actives have a fitted effect of over 65% in size. To be noted: outcome: dose series up to 50 µM unless noted. The essentials: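 NADPH consumption followed by fluorescence at 340/450 nm, t=0 and after 15 min at room temperature. Reaction started with cumene hydroperoxide (0.5 mM final) after 30 min compound–GPX4 preincubation; final 200 nM GPX4, 100 nM GR, 1 mM GSH, 0.5 mM NADPH.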

A short description of assay [19]: qHTS drug screen for cell cycle checkpoint inhibitors in PARPi-resistant BRCA-mutant ovarian cancer cell lines. (AID 1963452; calls by dose curve). To be noted: PEO1/OlaR viability, CellTiter-Glo luminescence, 96 h, stronger effect = lower value. The essentials: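 PEO1, PEO4 and PEO1/OlaR ovarian cancer cells, 600 per well, exposed 96 h at 37C to a dilution series. Viability read by CellTiter-Glo luminescence, normalized to DMSO and empty wells; activity summarized as Z-AUC.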

Assay [20] is described as follows: qHTS assay to identify inhibitors of the type 1 interferon - major histocompatibility complex class I in skeletal muscle: Counter screen cell viability and HiBit confirmation (AID 1347412). Also: potency is read from the fitted curve at half-maximal effect. As to activity change, negative = inhibition: % is scaled to controls: 0 for no effect and ±100 for the full control effect. As to all read-outs here: nearly all actives have a fitted effect of over 60% in size. The note with it: iHSKM muscle cells + IFN-b, HiBiT or CellTiter-Glo, 24 h; for Potency: HiBiT; for activity change, negative = inhibition: Viability, at 45.9 µM (top of the series). An outline of the steps: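 Human myoblast knock-in line, 4.0 ng/ml IFN-beta stimulation, 24 h compound treatment. Endpoints: HiBiT lytic luminescence (HLA-B level) and CellTiter Glo (ATP). Dosing 12 concentrations, 3-fold steps, 46 uM highest final.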

Setting [21] is: measured here: PEO1 parental Z-AUC.

Results filed as inconclusive are left out. Active and inactive are the calls of the source. Unless noted, calls follow the shape of the dose curve; as a rule, active = well fitted curve in the direction sought with a large enough effect; inconclusive = small, poorly fitted or top-dose-only effect, or another doubt; inactive = no such curve, though single readings can be large; an effect the other way counts as inactive or inconclusive.

Chain of Glutathione peroxidase 1 (Homo sapiens) (P07203 whole entry, looked up): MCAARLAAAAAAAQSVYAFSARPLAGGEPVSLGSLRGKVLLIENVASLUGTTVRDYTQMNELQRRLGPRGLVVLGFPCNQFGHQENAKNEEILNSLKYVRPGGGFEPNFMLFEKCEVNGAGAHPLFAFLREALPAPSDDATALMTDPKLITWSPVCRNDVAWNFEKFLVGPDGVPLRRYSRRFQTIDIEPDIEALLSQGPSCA
Chain of Nuclear receptor subfamily 1 group I member 3 (Homo sapiens) (Q14994 whole entry, looked up): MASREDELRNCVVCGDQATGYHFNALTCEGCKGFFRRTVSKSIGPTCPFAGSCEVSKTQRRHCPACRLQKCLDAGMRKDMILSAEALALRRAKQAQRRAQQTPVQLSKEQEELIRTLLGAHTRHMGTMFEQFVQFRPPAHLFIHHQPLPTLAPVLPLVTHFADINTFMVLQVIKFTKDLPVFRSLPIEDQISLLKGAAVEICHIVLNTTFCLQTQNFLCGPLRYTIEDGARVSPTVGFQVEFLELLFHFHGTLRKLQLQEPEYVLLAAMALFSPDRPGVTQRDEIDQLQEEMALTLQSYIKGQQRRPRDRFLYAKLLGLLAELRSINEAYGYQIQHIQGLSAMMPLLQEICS
Chain of Phospholipid hydroperoxide glutathione peroxidase GPX4 (Homo sapiens) (P36969 whole entry, looked up): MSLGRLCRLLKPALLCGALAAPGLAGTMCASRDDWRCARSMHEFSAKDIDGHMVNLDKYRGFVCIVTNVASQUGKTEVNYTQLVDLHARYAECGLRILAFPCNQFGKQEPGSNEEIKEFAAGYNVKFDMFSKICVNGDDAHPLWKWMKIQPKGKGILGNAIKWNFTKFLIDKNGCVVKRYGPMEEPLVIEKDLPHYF

In the case of `C/C(=C\[C@H](C)C(=O)/C=C/CC1CC(=O)NC(=O)C1)[C@@H]1OC(=O)CCCC/C=C/[C@H](O)[C@@H](O)[C@@H]1C`, the outcome in [1], in [4], in assay [8], in assay [9] and in assay [11] was inactive. Besides, the Potency result in assay [2], in [3], in assay [5], in [6], in assay [7] and in assay [12] was “inactive” throughout. Further, the Potency in [10] was 21700 nM (active); in assay [13], 24100 nM (active).
Consider `CO[C@@H]1[C@H](O)[C@@H](C)O[C@@H](OC[C@@H]2C(C)OC(=O)/C=C/[C@H](C)C(O[C@@H]3O[C@H](C)CC4(OC(=O)O[C@@H]4C)C3O)[C@@H](C)CC(C)C(=O)/C=C/[C@H]3OC23)[C@@H]1OC` (some centres not stated), for which the outcome in assay [1], in assay [8], in assay [9] and in [11] was inactive. For the same compound, the Potency result in assay [3], in assay [5], in [7], in assay [10], in assay [12] and in assay [13] was “inactive” throughout. Further, the Potency in assay [6] is 20900 nM (active).
For `C=C1C(=O)O[C@H]2[C@H]1CCC(C)=C1CC[C@@](C)(O)[C@@H]12`, the outcome in [1], in assay [4], in assay [8], in assay [9] and in assay [11] was inactive. The Potency result in assay [2], in assay [3], in assay [5], in [6], in [7] and in assay [12] was “inactive” in each case. Moreover, the Potency result in assay [13] was “inactive”. Also, the Potency in assay [10] was 9680 nM (active).
As for `C=C[C@@](C)(O)CC[C@@H]1[C@@]2(C)CCCC(C)(C)[C@@H]2CC[C@@]1(C)O`, the compound was called inactive in assay [1], in assay [4], in assay [8] and in assay [11]. Moreover, the Potency entry in assay [2], in [3], in [5], in assay [7], in assay [10] and in assay [12] was “inactive” in each case. For the same compound, the Potency result in assay [13] and in [14] was “inactive” throughout.
With `Cc1ccc(NC(=O)c2ccc3c(c2)OCCO3)cc1NC(=O)c1ccc2nc(OCCN3CCCC3)ccc2c1`, the Potency is 286 nM (active) in assay [15], 57.4 nM (active) in assay [16], 45.6 nM (active) in assay [17] and 557 nM (active) in assay [20]. For the same compound, the Potency result in assay [14] and in [18] was “inactive” each time. The Z-AUC in assay [19] is -1.99 (inactive); in [19] (setting [21]) it was -1.87; in assay [19] (measured here: PEO4 Z-AUC), -2.21. Besides, the activity change, negative = inhibition in assay [20] was -19.9% (inactive).
For `Cc1ccc(NC(=O)NCc2ccc3c(c2)CN(C2CCC(=O)NC2=O)C3=O)cc1Cl` (configuration not stated), the Potency in [15] is 14.7 nM (active); in assay [16], 1.5 nM (active); in [17], 1.2 nM (active); in assay [20], 7.9 nM (active). The Potency result in [14] and in assay [18] was “inactive” in each case. Further, the figures for the Z-AUC in assay [19], in [19] (setting [21]) and in assay [19] (measured here: PEO4 Z-AUC) were -3.37 (inactive), -3.53 and -3.45, respectively. In assay [20], the activity change, negative = inhibition was -11.6% (inactive).
Turning to `COc1ccc([C@@H]2c3cc4c(cc3C[C@H](C)C2C)OCO4)cc1OC` (some centres not stated), the outcome in assay [1], in assay [4], in [8], in assay [9] and in assay [11] was inactive. In addition, the Potency entry in [2], in assay [3], in assay [5], in [6], in assay [7] and in assay [10] was “inactive” in each case. Moreover, in assay [13], the Potency result is “inactive”. The Potency in [12] was 7410 nM (active).
